This is one part of a sample in which hits are shown more often than they occur.
miR-122 inh – miR-122 suppressors via Renilla sensor increase, primary screen, cell-based, Huh7 psiCHECK-miR122, Renilla luciferase, single point. 48 h. hit rate 0.14% among 340,000. activation, % at 12.5 µM;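 active = mean activation of 30% or more, with every replicate also reaching 30%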;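 also: higher luciferase signal means stronger suppression of miR-122 activity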
Hits are given with their value; - = inactive.

SMILES	miR-122 inh
O=S(=O)(C/C(=C/CO)S(=O)(=O)c1ccccc1)c1ccccc1	72
CCCNC(=O)C[C@@H]1CC[C@H]2[C@H](COc3ccc(NC(=O)c4ccc5c(c4)OCO5)cc3C(=O)N2C)O1	-
COCC#Cc1ccc2c(c1)O[C@@H](CN(C)C(=O)C1CCCCC1)[C@@H](C)CN([C@H](C)CO)S2(=O)=O	-
C[C@H](CO)N1C[C@H](C)[C@@H](CN(C)Cc2ccccn2)Oc2ncc(C#Cc3ccc(F)cc3)cc2C1=O	-
C[C@H]1CN([C@@H](C)CO)C(=O)c2cc(C#Cc3ccccc3)cnc2O[C@H]1CN(C)C(=O)c1ccccn1	-
C[C@@H]1CN([C@@H](C)CO)S(=O)(=O)c2ccc(C#Cc3ccccc3F)cc2O[C@H]1CN(C)C(=O)Cc1ccccc1	-
CO[C@H]1CN(C)C(=O)c2ccc(NC(=O)Nc3cccc(F)c3)cc2OC[C@@H](C)N(C)C[C@@H]1C	-
C[C@H](CO)N1C[C@H](C)[C@@H](CN(C)C(=O)CC2CC2)Oc2ncc(C#CCC3CCCC3)cc2C1=O	-
Cc1cc(C)cc(Oc2ccc(NC(=O)C3CC=CCC3C(=O)O)cc2)c1 (stereo not given)	32
O=C(OCn1ncc(Cl)c(Cl)c1=O)c1ccccc1Cl	61.2
C[C@@H]1CN([C@H](C)CO)S(=O)(=O)c2ccc(Br)cc2O[C@H]1CN(C)C(=O)c1ccc2c(c1)OCO2	-
C[C@@H]1CN([C@@H](C)CO)S(=O)(=O)c2ccc(C#C[C@@H](C)O)cc2O[C@@H]1CN(C)C	-
O=S(=O)(c1ccccc1F)N1CC[C@@H]2[C@@H](CO)Nc3ccc(-c4ccc(F)cc4)cc3[C@@H]21	-
COc1cccc(C#Cc2cnc3c(c2)C(=O)N([C@@H](C)CO)C[C@@H](C)[C@H](CN(C)C(=O)C2CCCCC2)O3)c1	-
COCC(=O)N(C)C[C@H]1Oc2cc(C#CC(C)C)ccc2S(=O)(=O)N([C@H](C)CO)C[C@H]1C	-
COCC(=O)Nc1ccc2c(c1)C(=O)N(C)[C@@H]1CC[C@@H](CC(=O)NC3CCCC3)O[C@H]1CO2	53.3
C[C@H]1CN([C@@H](C)CO)C(=O)c2cc(-c3ccc(F)cc3)cnc2O[C@H]1CN(C)C(=O)c1ccccn1	-
COCC(=O)N1[C@@H](CO)[C@@H]2c3ccccc3N(C(=O)c3cccnc3)C[C@@H]21	42
CC(C)C#Cc1ccc2c(c1)O[C@@H](CN(C)C(=O)CC1CC1)[C@H](C)CN([C@H](C)CO)S2(=O)=O	-
COc1ccc(NS(=O)(=O)c2cc(NS(=O)(=O)c3cccs3)ccc2C)cc1	-
O=C(Cc1ccccc1)N1C[C@@H]2[C@H](c3ccccc31)[C@H](CO)N2C(=O)Nc1ccc(F)cc1	-
COc1cccc(C#Cc2ccc3c(c2)O[C@@H](CN(C)C(C)=O)[C@@H](C)CN([C@@H](C)CO)S3(=O)=O)c1	-
COc1ccc(S(=O)(=O)N(C)C[C@H]2Oc3cc(C#CC4CC4)ccc3S(=O)(=O)N([C@H](C)CO)C[C@H]2C)cc1	-
COc1ccccc1S(=O)(=O)N(C)C[C@H]1Oc2cc(/C=C/c3ccccc3)ccc2S(=O)(=O)N([C@@H](C)CO)C[C@@H]1C	-
C[C@@H]1CN([C@H](C)CO)S(=O)(=O)c2ccc(/C=C/c3ccccc3)cc2O[C@H]1CN(C)C(=O)Nc1cccc(F)c1	-
SMILES	miR-122 inh
CCCC(=O)Nc1ccc2c(c1)C(=O)N(C)C[C@H](OC)[C@H](C)CN(CCC)[C@@H](C)CO2	-
C[C@H]1CN([C@@H](C)CO)C(=O)c2cc(C#CCc3ccccc3)cnc2O[C@H]1CN(C)C(=O)C1CCCCC1	-
C[C@@H]1CN([C@@H](C)CO)C(=O)c2cc(C#Cc3ccc(F)cc3)cnc2O[C@@H]1CN(C)C(=O)c1ccccc1F	-
C[C@@H]1CN([C@@H](C)CO)C(=O)c2cc(-c3cccc(F)c3)cnc2O[C@H]1CN(C)S(C)(=O)=O	-
CC(C)C(=O)Nc1ccc2c(c1)C(=O)N(C)[C@H]1CC[C@H](CC(=O)NCc3cccc(F)c3)O[C@@H]1CO2	-
COCC(=O)N1[C@H](CO)[C@H]2c3ccccc3N(C(=O)c3ccccc3F)C[C@H]21	44
CN1CCN(c2ccc(Cl)cc2NC(=O)c2ccc(S(=O)(=O)N3CCCCCC3)cc2)CC1	39.6
COc1ccccc1S(=O)(=O)N(C)C[C@@H]1Oc2ncc(-c3ccc(C)cc3)cc2C(=O)N([C@H](C)CO)C[C@H]1C	-
C[C@H](O)C#Cc1cnc2c(c1)C(=O)N([C@@H](C)CO)C[C@H](C)[C@H](CN(C)C(=O)CN(C)C)O2	-
CCC(=O)N1C[C@@H](C)[C@@H](OC)CN(C)C(=O)c2ccc(NS(C)(=O)=O)cc2OC[C@H]1C	-
Oc1ccc(-c2nc(-c3ccc(O)c(O)c3)cs2)cc1	30.3
C[C@@H]1CN([C@@H](C)CO)C(=O)c2cc(/C=C/c3ccccc3)cnc2O[C@@H]1CN(C)C(=O)c1cccnc1	-
C[C@H](CO)N1C[C@H](C)[C@@H](CN(C)C(=O)Cc2ccccn2)Oc2ncc(-c3cccc(C(=O)N(C)C)c3)cc2C1=O	-
Cc1noc(C)c1NC(=O)N(C)C[C@H]1Oc2cc(C#CCC(C)C)ccc2S(=O)(=O)N([C@@H](C)CO)C[C@@H]1C	-
COCC#Cc1cnc2c(c1)C(=O)N([C@@H](C)CO)C[C@H](C)[C@H](CN(C)S(=O)(=O)c1cccc(OC)c1)O2	-
COCC(=O)N(C)C[C@H]1Oc2ncc(C#Cc3ccccc3OC)cc2C(=O)N([C@@H](C)CO)C[C@@H]1C	-

From PubChem
